The structures appear in SMILES notation. The campaign covered roughly 45,000 compounds. About 200 (0.44%) were called active. Another 7% or so got no clear call; they are omitted. Calls come from the whole dose curve; as a rule, active = well fitted activation curve with a large enough effect; inconclusive = small, poorly fitted or top-dose-only effect; inactive = no such curve, though single readings can be large or run the other way. The entries come from a sample that favours actives as a whole. A call without a number means that no potency is given here.
Potency is the fitted concentration of half-maximal effect.

The experiment can be described thus: qHTS of TDP-43 Inhibitors: NCGC Sytravon Library Screen. Note: nearly all actives have a fitted effect of over 55% in size. The conditions noted are these: yeast TDP-43 toxicity rescue, BacTiter-Glo growth, 24 h; series mostly up to 46.1 µM. The source says:
The goal of this project is to identify new chemical probes capable of reversing the toxicity associated with TDP-43 which is associated with frontotemporal lobar degeneration and amyotrophic lateral sclerosis. These compounds will provide a complementary approach to deciphering the tangled mechanisms of toxicity and protection that we have uncovered through genome-wide genetic screens and are beginning to uncover in a large-scale proteomics analysis with mass spectroscopy. To this end, a miniaturized assay was developed to be screened against the Molecular Libraries Small Molecule Repository (MLSMR) to discover TDP-43 inhibitors. Please note that in the set-up this yeast-based assay compounds that inhibit as TDP-43, have a read-out as activators. NIH Chemical Genomics Center [NCGC] NIH Molecular Libraries Probe Centers Network [MLPCN] Assay Submitter (PI): Susan Lindquist, Whitehead Institute/MIT MLPCN Grant: R21 NS060957
Dispense 2.5 microL yeast galactose medium per 1536-well plate, pin compound, dispense 2.5 microL TDP-43 expressing yeast in galactose medium at OD600=0.02 (pregrown in raffinose medium to mid-log phase) per well, incubate for 24 hr at 30 deg C, and cell growth will be measured using 5 microL of Bactiter/Glo reagent to entire plate and read using Luminescence Protocol in ViewLux.
(In general: Quantitative high-throughput screening tests each substance at several concentrations.)
In the case of `Cc1ccc(C(=O)NC2CCN(C(=O)Nc3ccc(F)cc3)CC2)cc1`, the Potency result was “inactive”.

For `CC(C)(C)c1ccc(CN2C(=O)c3ccccc3S2(=O)=O)cc1`, the Potency result is “inactive”.

Regarding `CC1(C(=O)NCc2ccc3c(c2)OCO3)CCN1C(=O)Cc1cccc2ccccc12` (stereo not given), the Potency entry is “inactive”.

For the molecule `COCCCNC(=S)N1CCCC(c2nc3cc(C)c(C)cc3[nH]2)C1` (stereo not given), the Potency result was “inactive”.

As to `CC(=O)Oc1ccc2c(=O)oc(-c3ccc([N+](=O)[O-])cc3)nc2c1`, the Potency result was “inactive”.

In the case of `CCc1ccc(OC2(C)CCN(CCOc3ccc(C)cc3)C2)cc1` (stereo not given), the Potency entry is “inactive”.

Regarding `CNCC(O)CN1CCN(c2ccccc2OC)CC1` (stereo not given), the Potency result is “inactive”.

`COc1cccc(CC(=O)OCC(=O)NCc2ccc3c(c2)OCO3)c1`: the Potency result is “inactive”.

Regarding `CN(C)C(CNC(=O)c1cccc(C#N)c1)c1ccco1` (stereo not given), the Potency result was “inactive”.

Regarding `Cc1ccc(Cl)cc1NC(=S)N(CCN(C)C)Cc1cccs1`, the Potency result is “inactive”.

As for `CC(C(=O)O)n1cnc2sc3c(c2c1=O)CCCC3` (stereo not given), the Potency entry is “inactive”.

Regarding `CC(OC(=O)c1ccc(Cl)cc1O)C(=O)NCCC1=CCCCC1` (stereo not given), the Potency result is “inactive”.

Regarding `COc1ccc(N2CCN(c3ccc([N+](=O)[O-])cc3Cl)CC2)cc1`, the Potency entry was “inactive”.

Take `COCCCNc1ccn2nc(-c3ccc(CC(C)C)cc3)cc2n1`: the Potency entry is “inactive”.

Regarding `O=C(COC(=O)c1ccncc1)Nc1ccc2c(c1)OCO2`, the Potency result was “inactive”.

As to `O=C(c1cccs1)c1cn(CCOc2ccc(Cl)cc2)c2ccccc12`, the Potency result was “inactive”.

As to `c1cc(-c2ccc3[nH]ccc3c2)n2ccnc2c1`, the Potency result is “inactive”.

As to `Cn1cc(CN2CCCCC2c2ccccn2)c(-c2ccc3c(c2)OCCO3)n1` (stereo not given), the Potency entry is “inactive”.

For `COc1ccc(C(=O)OCc2cc(=O)n3ccsc3n2)cc1F`, the Potency entry was “inactive”.

As for `O=C(Cc1ccccc1)Nc1c(Cl)ccc2nsnc12`, the Potency result was “inactive”.

For the molecule `CCCCN(CC)CCCNC(=O)c1ccc(CSc2nc3ccncc3[nH]2)cc1`, the Potency result is “inactive”.

As to `CCN(CC)C(=O)CN(c1cccc([N+](=O)[O-])c1)S(=O)(=O)c1ccccc1`, the Potency result was “inactive”.

As for `Cn1c(NCc2cccnc2)nc2cc(-c3ccc(F)cc3)sc2c1=O`, the Potency entry is “inactive”.

As to `O=C(NCCc1ccc(F)cc1)c1n[nH]c2ccccc12`, the Potency result is “inactive”.

`CCOC(=O)C1CCN(c2ccc(C(=O)O)cc2[N+](=O)[O-])CC1`: the Potency entry is “inactive”.

For the molecule `COc1ccc(CN2CCC(C)(Oc3cccc(F)c3)C2)c2ccccc12` (stereo not given), the Potency result was “inactive”.

Turning to `COc1ccc(CNC(=O)CN2C(=O)c3ccccc3S2(=O)=O)cc1`, the Potency entry was “inactive”.

As to `CC(C)c1ccc(N(C(=O)c2ccco2)C(C(=O)NC2CCCC2)c2cccnc2)cc1` (stereo not given), the Potency entry was “inactive”.

In the case of `O=c1c(-c2ccc(Cl)cc2)[n+]([O-])c2ccccc2n1OCc1nc2ccccc2[nH]1`, the Potency result was “inactive”.

As to `COc1cccc(CC(=O)Nc2nc(-c3ccc(OC)c(OC)c3)cs2)c1`, the Potency result is “inactive”.

`CCC1CCCCN1C(=O)CSc1nc2c(c(=O)n(C)c(=O)n2C)n1C` (stereo not given): the Potency result was “inactive”.

Turning to `Cc1ccc(S(=O)(=O)N(Cc2ccc(Cl)cc2)c2ccccc2C(=O)NCc2cccnc2)cc1`, the Potency result is “inactive”.

On to `CC(C)(C)c1ccccc1NC(=O)CN1C(=O)NC2(CCCC2)C1=O`, for which the Potency entry is “inactive”.

In the case of `Cc1noc(C)c1-c1ccc(C(=O)NCc2ccncc2)c2occc12`, the Potency entry is “inactive”.

On to `O=C(NCc1ccc(F)cc1)c1cc(C2CCCCN2C(=O)c2cccs2)on1` (stereo not given), for which the Potency result was “inactive”.

For the molecule `Cc1cccc(NC(=O)c2nc(S(=O)(=O)Cc3ccccc3)ncc2Cl)c1`, the Potency is 12.6 µM (active).

Take `CC(C)(C)SCCNC(=O)c1cccc([N+](=O)[O-])c1`: the Potency result is “inactive”.

For `O=C(NC1CC1)C(Cc1ccccc1)NS(=O)(=O)c1ccccc1F` (stereo not given), the Potency entry was “inactive”.

As for `NS(=O)(=O)c1cccc(NC(=O)CN2CCCc3ccccc32)c1`, the Potency entry was “inactive”.

For `Cc1ccc(NC(=O)CN(C)C(=O)c2ccc(Br)o2)cc1`, the Potency result is “inactive”.

For `COc1ccc(NC(=O)C2COc3ccccc3O2)cc1` (stereo not given), the Potency entry was “inactive”.

For `O=C(CCn1nnc2ccccc2c1=O)N[C@@H](Cc1c[nH]c2ccccc12)C(=O)O`, the Potency entry is “inactive”.

As for `COc1ccc(OCC(=O)NNC(=O)c2cccc(C)c2)cc1`, the Potency result is “inactive”.

As for `Cc1ccc(N2CCN(C(=O)c3cccs3)CC2)c(C)c1`, the Potency result was “inactive”.

For `Cc1ccc(-c2noc(CNC(=O)c3ccoc3C)n2)cc1`, the Potency result is “inactive”.

For the molecule `CC1CN(c2nc(-c3ccccc3)nnc2-c2ccccc2)CC(C)O1` (stereo not given), the Potency was 12.6 µM (active).

On to `COc1cccc(CC2(CO)CCN(Cc3cnc(-c4cccc(C)c4)nc3)CC2)c1`, for which the Potency result is “inactive”.

Regarding `CSc1ccc(C(=O)C2CCCN(C(=O)c3ccc(C)nc3)C2)cc1` (stereo not given), the Potency entry is “inactive”.

For the molecule `COc1ccccc1OCc1ccc(C(=O)NC(C)c2ccccc2)o1` (stereo not given), the Potency result was “inactive”.

With `O=C(O)CC1(CC(=O)Nc2cccc(C(F)(F)F)c2)CCCC1`, the Potency entry is “inactive”.

Turning to `O=C(N/N=C/c1ccc2c(c1)OCO2)C(=O)N1CCCC1`, the Potency entry is “inactive”.

As for `CN(C)S(=O)(=O)N1CCN(c2ccc([N+](=O)[O-])cc2)CC1`, the Potency result is “inactive”.

Take `Cc1ccc(C)c(NC(=O)c2ccc3nccnc3c2)c1`: the Potency entry is “inactive”.

For `COc1cccc(CNc2nc(C(F)(F)F)nc3ccccc23)c1`, the Potency is 15.8 µM (active).

Consider `Cc1cccc(C(=O)NCC(=O)OCC(=O)N2CC3(C)CC2CC(C)(C)C3)c1` (stereo not given), for which the Potency result was “inactive”.

The values above are taken from PubChem BioAssay AID1347073 (National Center for Advancing Translational Sciences (NCATS), 2019).
